Data as given in the supplement of paper PMC6555819.

Assays:
Assay in all cases: PBM binding z-score (relative to random genomic background probes); higher = stronger binding; sequences stand for … in GC…GCGATTGACAGCGTAGAATGAAGG
[1] = test system: FXR:RXRa (NR concentration 270 nM, RXRa partner concentration 90 nM)
Outline: (§1)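 Probes were double-stranded and carried 34-nt variable regions with direct-repeat seeds, single-nucleotide variants, half-site ablations and random human genomic background sequences, printed on custom Agilent 4×180K protein-binding microarrays. Arrays were incubated 1 h with ligand-free nuclear receptor dimers in PBS pH 7.4, 2% milk, 0.02% Triton X-100, 1 mM DTT, 0.2 mg/mL BSA and 0.4 mg/ml salmon testes DNA. Antibodies against each partner (one per run) detected binding, and scanned fluorescence was regression-normalized. Binding z-scores use the random background probes as reference.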

[2] = test system: LXRa:RXRa (NR concentration 270 nM, RXRa partner concentration 90 nM)
Outline: as §1

[3] = test system: LXRa homodimer (NR concentration 270 nM)
Outline: as §1

[4] = test system: LXRb:RXRa (NR concentration 270 nM, RXRa partner concentration 90 nM)
Outline: as §1

[5] = test system: LXRb homodimer (NR concentration 270 nM)
Outline: as §1

[6] = test system: PPARa:RXRa (NR concentration 270 nM, RXRa partner concentration 90 nM)
Outline: as §1

[7] = test system: PPARg:RXRa (NR concentration 180 nM, RXRa partner concentration 90 nM)
Outline: as §1

[8] = test system: PPARg:RXRa 270nM:90nM, anti-RXR (NR concentration 270 nM, RXRa partner concentration 90 nM)
Outline: as §1

[9] = test system: PPARg:RXRa 30nM:10nM, anti-RXR (NR concentration 30 nM, RXRa partner concentration 10 nM)
Outline: as §1

[10] = test system: PPARg:RXRa 90nM:30nM, anti-RXR (NR concentration 90 nM, RXRa partner concentration 30 nM)
Outline: as §1

## CGTCCAAGGTCATCGGAGGTCAGTGAAGACAGAT
[1]
  PBM binding z-score: 8.01
[2]
  PBM binding z-score: 7.87
[3]
  PBM binding z-score: 5.77
[4]
  PBM binding z-score: 6.23
[5]
  PBM binding z-score: 1.29
[6]
  PBM binding z-score: 5.95
[7]
  PBM binding z-score: 5.99
[8]
  PBM binding z-score: 5.91
[9]
  PBM binding z-score: 2.4
[10]
  PBM binding z-score: 4.7

## TCTATTAGGTGAAGGGCAACCGACGAGTCCGTTT
[1]
  PBM binding z-score: 0.937
[2]
  PBM binding z-score: 1.07
[3]
  PBM binding z-score: 0.449
[4]
  PBM binding z-score: 0.669
[5]
  PBM binding z-score: 0.667
[6]
  PBM binding z-score: 2.44
[7]
  PBM binding z-score: 4
[8]
  PBM binding z-score: 5.18
[9]
  PBM binding z-score: 4.86
[10]
  PBM binding z-score: 5.44

## ACTAGCAGGCCAAGGGTCACGCAAGATTAGTCCG
[1]
  PBM binding z-score: 3.81
[2]
  PBM binding z-score: 3.6
[3]
  PBM binding z-score: 0.279
[4]
  PBM binding z-score: 3.53
[5]
  PBM binding z-score: -0.566
[6]
  PBM binding z-score: 5.24
[7]
  PBM binding z-score: 9.04
[8]
  PBM binding z-score: 7.85
[9]
  PBM binding z-score: 7.41
[10]
  PBM binding z-score: 7.99

## CGTCAAAGTGCAACTAAGGTAACGTAAAGCACGC
[1]
  PBM binding z-score: 0.888
[2]
  PBM binding z-score: 0.803
[3]
  PBM binding z-score: -0.122
[4]
  PBM binding z-score: 0.5
[5]
  PBM binding z-score: -0.623
[6]
  PBM binding z-score: 1.29
[7]
  PBM binding z-score: 0.842
[8]
  PBM binding z-score: 0.685
[9]
  PBM binding z-score: 0.0299
[10]
  PBM binding z-score: 0.977

## CCTAGTTGGTTAGGAGGTCACACACCGGATATGA
[1]
  PBM binding z-score: 3.07
[2]
  PBM binding z-score: 3.38
[3]
  PBM binding z-score: 2.02
[4]
  PBM binding z-score: 3.21
[5]
  PBM binding z-score: 0.635
[6]
  PBM binding z-score: 4.02
[7]
  PBM binding z-score: 2.54
[8]
  PBM binding z-score: 3.3
[9]
  PBM binding z-score: 1.25
[10]
  PBM binding z-score: 2.81

## CCTACTGGCCCACGAAAGGTCATTGATTCAGTGA
[1]
  PBM binding z-score: 3.58
[2]
  PBM binding z-score: 4.35
[3]
  PBM binding z-score: 5.66
[4]
  PBM binding z-score: 4.39
[5]
  PBM binding z-score: 0.684
[6]
  PBM binding z-score: 4.2
[7]
  PBM binding z-score: 0.749
[8]
  PBM binding z-score: 2.36
[9]
  PBM binding z-score: 0.593
[10]
  PBM binding z-score: 1.47

## TCTAGCAGGCCAGAAGGTCACTCAAGAGGTACGG
[1]
  PBM binding z-score: 1.61
[2]
  PBM binding z-score: 2.17
[3]
  PBM binding z-score: 0.0558
[4]
  PBM binding z-score: 1.8
[5]
  PBM binding z-score: -0.711
[6]
  PBM binding z-score: 3.04
[7]
  PBM binding z-score: 1.46
[8]
  PBM binding z-score: 2.86
[9]
  PBM binding z-score: 2.27
[10]
  PBM binding z-score: 2.71

## ACTAGCTGGTCAGCTGAGGTCACACACAATTCGG
[1]
  PBM binding z-score: 3.62
[2]
  PBM binding z-score: 3.57
[3]
  PBM binding z-score: 2.15
[4]
  PBM binding z-score: 3.21
[5]
  PBM binding z-score: -0.0797
[6]
  PBM binding z-score: 3.58
[7]
  PBM binding z-score: 1.76
[8]
  PBM binding z-score: 2.01
[9]
  PBM binding z-score: 0.341
[10]
  PBM binding z-score: 0.958

## CTGGAAAGGTCGTGCTCAGGTGAGTATACCAAAC
[1]
  PBM binding z-score: 5.25
[2]
  PBM binding z-score: 3.35
[3]
  PBM binding z-score: -0.219
[4]
  PBM binding z-score: 2.7
[5]
  PBM binding z-score: -0.505
[6]
  PBM binding z-score: 4.7
[7]
  PBM binding z-score: 2.63
[8]
  PBM binding z-score: 3.81
[9]
  PBM binding z-score: 1.04
[10]
  PBM binding z-score: 2.24

## CGTCAAAGTTAAACTAAGGTAACGTAAAGCACGC
[1]
  PBM binding z-score: 0.945
[2]
  PBM binding z-score: 1.15
[3]
  PBM binding z-score: 0.57
[4]
  PBM binding z-score: 0.346
[5]
  PBM binding z-score: 0.169
[6]
  PBM binding z-score: 0.868
[7]
  PBM binding z-score: 0.628
[8]
  PBM binding z-score: 0.688
[9]
  PBM binding z-score: 0.0889
[10]
  PBM binding z-score: 0.292

## CTCGAAAGGTCGTGCCCAGGTGAGTATACCAAAC
[1]
  PBM binding z-score: 5.26
[2]
  PBM binding z-score: 3.99
[3]
  PBM binding z-score: 0.422
[4]
  PBM binding z-score: 3.22
[5]
  PBM binding z-score: 0.542
[6]
  PBM binding z-score: 4.81
[7]
  PBM binding z-score: 2.54
[8]
  PBM binding z-score: 3.88
[9]
  PBM binding z-score: 1.14
[10]
  PBM binding z-score: 2.23

## CCTACTAGGCCAAAGGTCATTGATTCCAATGCTC
[1]
  PBM binding z-score: 5.07
[2]
  PBM binding z-score: 5.49
[3]
  PBM binding z-score: 4.69
[4]
  PBM binding z-score: 5.36
[5]
  PBM binding z-score: 1.48
[6]
  PBM binding z-score: 6.66
[7]
  PBM binding z-score: 12.3
[8]
  PBM binding z-score: 10.5
[9]
  PBM binding z-score: 11.4
[10]
  PBM binding z-score: 11.8

## TCTGCTAGGTCAACGATGCTCAGCTAATCTGCTA
[1]
  PBM binding z-score: 2.94
[2]
  PBM binding z-score: 1.88
[3]
  PBM binding z-score: -0.569
[4]
  PBM binding z-score: 1.22
[5]
  PBM binding z-score: -0.547
[6]
  PBM binding z-score: 3.02
[7]
  PBM binding z-score: 2.04
[8]
  PBM binding z-score: 2.92
[9]
  PBM binding z-score: 1.7
[10]
  PBM binding z-score: 2.32

## TCGAATAGGTTACCAATGGGGCATTCAGCTTTCT
[1]
  PBM binding z-score: 0.65
[2]
  PBM binding z-score: 2.61
[3]
  PBM binding z-score: -0.377
[4]
  PBM binding z-score: 2
[5]
  PBM binding z-score: -0.392
[6]
  PBM binding z-score: 1.87
[7]
  PBM binding z-score: 0.255
[8]
  PBM binding z-score: 1.75
[9]
  PBM binding z-score: 2.94
[10]
  PBM binding z-score: 2.43

## CAGACAGGGTCAGCTAGGCCAGAGTAGGGACGGC
[1]
  PBM binding z-score: 4.38
[2]
  PBM binding z-score: 2.22
[3]
  PBM binding z-score: -0.426
[4]
  PBM binding z-score: 1.75
[5]
  PBM binding z-score: -0.493
[6]
  PBM binding z-score: 4.34
[7]
  PBM binding z-score: 2.66
[8]
  PBM binding z-score: 2.47
[9]
  PBM binding z-score: 0.42
[10]
  PBM binding z-score: 1.51

## ATATGTAGGTTAAGTGTCATTCAGGTTGGTTCGC
[1]
  PBM binding z-score: 1.68
[2]
  PBM binding z-score: 2.16
[3]
  PBM binding z-score: 1.09
[4]
  PBM binding z-score: 1.93
[5]
  PBM binding z-score: 0.826
[6]
  PBM binding z-score: 4.74
[7]
  PBM binding z-score: 7.81
[8]
  PBM binding z-score: 7.39
[9]
  PBM binding z-score: 6.14
[10]
  PBM binding z-score: 7.88

## TCTCGGCGGACACGAAGGTCAGAGCTTTCCAGAG
[1]
  PBM binding z-score: 0.592
[2]
  PBM binding z-score: 0.668
[3]
  PBM binding z-score: 0.198
[4]
  PBM binding z-score: 0.454
[5]
  PBM binding z-score: -1.37
[6]
  PBM binding z-score: 1.5
[7]
  PBM binding z-score: 0.0295
[8]
  PBM binding z-score: 1.04
[9]
  PBM binding z-score: 1.16
[10]
  PBM binding z-score: 1.08

## TCTAGTTGGTCACGGAGGTCAAACACGACGGGTA
[1]
  PBM binding z-score: 4.19
[2]
  PBM binding z-score: 4.67
[3]
  PBM binding z-score: 4.58
[4]
  PBM binding z-score: 4.25
[5]
  PBM binding z-score: 1.38
[6]
  PBM binding z-score: 4.39
[7]
  PBM binding z-score: 3.25
[8]
  PBM binding z-score: 4.13
[9]
  PBM binding z-score: 3.76
[10]
  PBM binding z-score: 4.08

## TCTACAGGGTCAAAGGCCAGAGTACGAATGTCGA
[1]
  PBM binding z-score: 7.34
[2]
  PBM binding z-score: 4.67
[3]
  PBM binding z-score: 0.313
[4]
  PBM binding z-score: 4.11
[5]
  PBM binding z-score: 0.605
[6]
  PBM binding z-score: 5.99
[7]
  PBM binding z-score: 7.62
[8]
  PBM binding z-score: 7.12
[9]
  PBM binding z-score: 5.3
[10]
  PBM binding z-score: 6.93

## TCTTATAGATCAGCAGGTTAAGAAAGCTGGCCAA
[1]
  PBM binding z-score: 0.0686
[2]
  PBM binding z-score: 0.24
[3]
  PBM binding z-score: -0.273
[4]
  PBM binding z-score: 0.335
[5]
  PBM binding z-score: -0.379
[6]
  PBM binding z-score: 0.481
[7]
  PBM binding z-score: -0.154
[8]
  PBM binding z-score: 1.43
[9]
  PBM binding z-score: 2.63
[10]
  PBM binding z-score: 2.09

## CCAGACAGGTGAGAGGTAACTCAGTCTGGTACGC
[1]
  PBM binding z-score: -0.0103
[2]
  PBM binding z-score: 0.206
[3]
  PBM binding z-score: -0.48
[4]
  PBM binding z-score: 0.237
[5]
  PBM binding z-score: -0.589
[6]
  PBM binding z-score: 1.97
[7]
  PBM binding z-score: 2.93
[8]
  PBM binding z-score: 4.15
[9]
  PBM binding z-score: 1.95
[10]
  PBM binding z-score: 3.82

## TCGAGTAGGTTACCAATGGGGCGTTCAGCTTTCT
[1]
  PBM binding z-score: -0.0945
[2]
  PBM binding z-score: 0.41
[3]
  PBM binding z-score: -0.684
[4]
  PBM binding z-score: 0.47
[5]
  PBM binding z-score: -0.564
[6]
  PBM binding z-score: 1.09
[7]
  PBM binding z-score: -0.0878
[8]
  PBM binding z-score: 1.06
[9]
  PBM binding z-score: 0.919
[10]
  PBM binding z-score: 1.03

## ATCTCTAGGTACAGATAGTTCAGTGAATGCAAAT
[1]
  PBM binding z-score: 0.079
[2]
  PBM binding z-score: 0.141
[3]
  PBM binding z-score: 0.396
[4]
  PBM binding z-score: 0.242
[5]
  PBM binding z-score: 0.548
[6]
  PBM binding z-score: 0.12
[7]
  PBM binding z-score: 0.349
[8]
  PBM binding z-score: 0.108
[9]
  PBM binding z-score: 0.29
[10]
  PBM binding z-score: 0.33
